This passage reports outcome and AC50 results from PubChem BioAssay (EPA / NIEHS).

Inconclusive results are not listed. The source made the active and inactive calls. The calls were made as follows, unless noted: active = hit-call score of the fitted dose curve at least 0.9, where 1 is the maximum; inconclusive = response in the unintended direction; inactive = score below 0.9.

For orientation: AC50 means the concentration giving half of the maximal activity seen.

Cellular tumor antigen p53 (Homo sapiens), sequence (P04637 whole entry, looked up): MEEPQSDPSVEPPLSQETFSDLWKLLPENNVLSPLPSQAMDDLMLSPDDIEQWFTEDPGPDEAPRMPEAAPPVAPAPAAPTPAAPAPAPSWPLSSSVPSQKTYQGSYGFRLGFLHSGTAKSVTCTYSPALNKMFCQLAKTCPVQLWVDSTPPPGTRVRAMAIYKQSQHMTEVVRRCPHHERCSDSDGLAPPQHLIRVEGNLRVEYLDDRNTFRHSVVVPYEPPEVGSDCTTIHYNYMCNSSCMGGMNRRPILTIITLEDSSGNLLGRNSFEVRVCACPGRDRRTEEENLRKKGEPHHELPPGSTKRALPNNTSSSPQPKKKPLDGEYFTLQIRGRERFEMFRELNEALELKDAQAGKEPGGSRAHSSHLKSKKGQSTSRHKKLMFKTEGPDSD

The first assay concerns the target Cellular tumor antigen p53 (Homo sapiens) (UniProt P04637). In words: TOX21_p53_BLA_p4_ratio: Tox21 HCT-116 p53 Agonism Beta-lactamase Assay, Ratio, Phase 4 (AID 2283601). The essentials:
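HCT-116 p53 beta-lactamase reporter cells (4000/well) preincubated 5 h, then compound (217-fold dilution of DMSO stock) for 16 h at 37C. CCF4-AM substrate added 2 h at room temperature; 460/530 nm emission ratio fitted upward versus DMSO.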
As to `CCCCC(CC)COC(=O)OOC(C)(C)C` (centres undefined), the result was inactive.

`Cc1c(Cl)c(=O)oc2cc(OP(=O)(OCCCl)OCCCl)ccc12`: the outcome was inactive. Still for that read-out and setting: next, `C[C@]12CC[C@H]3[C@@H](CCC4=C(Cl)C(=O)CC[C@@]43C)[C@@H]1CC[C@@H]2O`: “inactive”; `CC1(C)[C@H](C=C(Cl)Cl)[C@@H]1C(=O)O[C@@H](C#N)c1cccc(Oc2ccccc2)c1`: “inactive”.

Turning to `CCOC(=O)C(Cl)C(C)=O` (centres undefined), the outcome was inactive.

In the case of `Cc1nnc2n1-c1sc(CCc3ccc(CC(C)C)cc3)cc1C(c1ccccc1Cl)=NC2C` (centres undefined), the concentration at half-maximal activity (AC50) is 42.2 µM (active). For the compound `Clc1ccc2ccccc2c1`, the result was inactive. As to `S=C(SSC(=S)N1CCCCC1)N1CCCCC1`, the outcome was inactive.

For `CN=CNc1ccc(C)cc1C`, the outcome was inactive. The same measure, in the same setting: then `CC(=O)O[C@H]1C[C@H](O[C@H]2[C@@H](O)C[C@H](O[C@H]3[C@@H](O)C[C@H](O[C@H]4CC[C@@]5(C)[C@H](CC[C@@H]6[C@@H]5C[C@@H](O)[C@]5(C)[C@@H](C7=CC(=O)OC7)CC[C@]65O)C4)O[C@@H]3C)O[C@@H]2C)O[C@H](C)[C@H]1O[C@@H]1O[C@H](CO)[C@@H](O)[C@H](O)[C@H]1O`, with “inactive”.

For `N#CSCc1ccccc1`, the outcome was inactive. For the compound `Cc1ccc2ccccc2c1`, the result was inactive. In the case of `Cn1cc(C2=C(c3cn(C4CCN(Cc5ccccn5)CC4)c4ccccc34)C(=O)NC2=O)c2ccccc21`, the outcome was inactive.

For the compound `COc1ccc2c(c1OC)C(=O)O[C@H]2[C@@H]1c2cc3c(cc2CCN1C)OCO3`, the result was inactive. In the case of `O=C(O)C(Br)CBr` (centres undefined), the outcome was inactive.

For `CC(=O)OC1CN2CCC1CC2` (centres undefined), the result was inactive. Same read-out and setting: then `CC1N=C(N)OC1c1ccccc1` (centres undefined), with “inactive”. As for `Nc1nc(N)nc(N)n1`, the outcome was inactive. For `CCCCN(N=O)C(=N)N[N+](=O)[O-]`, the half-maximal activity concentration (AC50) was 40.7 µM (active). Regarding `CN1C(=O)[C@@H](NC(=O)c2cc3ccccc3[nH]2)N=C(c2ccccc2)c2ccccc21`, the result was inactive. On the same count and under the same terms, then `ClC=CCCl`, with “inactive”.

With `CC[C@]1(O)CC[C@H]2[C@@H]3CCC4=CCCC[C@@H]4[C@H]3CC[C@@]21C`, the AC50 was 7.04 µM (active). `[CH3][Hg][Cl]`: the outcome was inactive.

As to `CC(C)NC(C)C`, the result was inactive. Regarding `C=C(Cl)CSC(=S)N(CC)CC`, the outcome was inactive. In the case of `c1ccc2c(c1)cc1ccc3cccc4ccc2c1c34`, the AC50 was 2.39 µM (active). Turning to `O=C(O)CCCO`, the result was inactive. Turning to `CCCC1CCCCN1` (centres undefined), the outcome was inactive. Consider `CCCN`, for which the outcome was inactive. On to `COc1cccc2c1cc([N+](=O)[O-])c1c(C(=O)O)cc3c(c12)OCO3`, for which the AC50 was 3.74 µM (active). On to `CC=CCC#N`, for which the outcome was inactive. Still for that read-out and setting: next, `CC(C)(C)NCC(O)c1ccccc1Cl` (centres undefined): “inactive”; `CNc1ccc(C(=O)CC(O)CCC(C)C2OC(=O)CC(O)CC(=O)CC(O)CC(O)CC(O)CC(O)CC3(O)CC(O)C(C(=O)OC)C(CC(O[C@@H]4O[C@H](C)[C@@H](O)[C@H](N)[C@@H]4O)/C=C/C=C/C=C/C=C/C=C/C=C/C=C/C2C)O3)cc1` (some centres undefined) (tested in a mixture with another compound): “inactive”.

In another assay the target is Thyroid hormone receptor alpha (Rattus norvegicus) + Thyroid hormone receptor beta (Rattus norvegicus) (UniProt P18113+P63059). In words: TOX21_TR_LUC_GH3_Antagonist_Followup: Tox21 GH3 Thyroid Hormone Receptor Antagonism Luciferase Follow-Up Assay (AID 2283942). The essentials:
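Luminescence read-out (ONE-Glo, 30 min at room temperature) in GH3 reporter cells challenged with 1.0 nM T3 final. Compounds ran at 92 uM to 5nM over 15 concentrations for 24 h; DMSO served as negative control and baseline.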
In the case of `C[C@]12CC[C@H]3[C@@H](CCC4=C(Cl)C(=O)CC[C@@]43C)[C@@H]1CC[C@@H]2O`, the outcome was inactive. `CN1C(=O)[C@@H](NC(=O)c2cc3ccccc3[nH]2)N=C(c2ccccc2)c2ccccc21`: the outcome was inactive. On to `CC[C@]1(O)CC[C@H]2[C@@H]3CCC4=CCCC[C@@H]4[C@H]3CC[C@@]21C`, for which the outcome was inactive.

In a further assay the target is THRB (gene 7068) (UniProt P10828). The assay can be described thus: TOX21_TRB_COA_Antagonist_Followup_ratio: Tox21 Thyroid Hormone Receptor beta Antagonism through Coactivator Recruitment Follow-Up Assay, Ratio (AID 2283967). The essentials: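 GST-TRb LBD 5.0 nM + 0.10% BSA, compound added; fluorescein-SRC-2 peptide 200 nM, Tb-anti-GST Ab 2 nM. TR-FRET, ex 340 / em 520:495 ratio. Norm: DMSO 0%, T3 100%.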
THRB (gene 7068), sequence (P10828 whole entry, looked up, the tested form may be a part): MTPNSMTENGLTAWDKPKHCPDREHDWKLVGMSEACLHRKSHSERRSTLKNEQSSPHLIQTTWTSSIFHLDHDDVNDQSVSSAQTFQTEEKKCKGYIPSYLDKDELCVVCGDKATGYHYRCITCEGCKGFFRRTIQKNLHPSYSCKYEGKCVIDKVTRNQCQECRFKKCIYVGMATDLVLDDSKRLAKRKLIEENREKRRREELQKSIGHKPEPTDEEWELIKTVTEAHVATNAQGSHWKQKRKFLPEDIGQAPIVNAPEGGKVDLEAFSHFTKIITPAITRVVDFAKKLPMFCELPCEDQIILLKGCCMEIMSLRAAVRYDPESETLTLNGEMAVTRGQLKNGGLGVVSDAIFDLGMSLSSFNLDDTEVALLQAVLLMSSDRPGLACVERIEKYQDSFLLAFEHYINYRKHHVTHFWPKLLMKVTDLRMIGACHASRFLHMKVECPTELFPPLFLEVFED
For the compound `C[C@]12CC[C@H]3[C@@H](CCC4=C(Cl)C(=O)CC[C@@]43C)[C@@H]1CC[C@@H]2O`, the result was inactive. Still for that read-out and setting: then `CN1C(=O)[C@@H](NC(=O)c2cc3ccccc3[nH]2)N=C(c2ccccc2)c2ccccc21`, with “inactive”; and `CC[C@]1(O)CC[C@H]2[C@@H]3CCC4=CCCC[C@@H]4[C@H]3CC[C@@]21C`, with “inactive”.

Tested on in another assay: not listed separately
In words: CCTE_Shafer_MEA_dev_firing_rate_mean: CCTE's Neural Network Formation Assay for Mean Firing Rate, Shafer Lab (AID 2284031; active = hit-call score of the fitted dose curve at least 0.9, where 1 is the maximum; inactive = score below 0.9;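 as to AC50: curve fitted for loss of firing so AC50 reflects decreased mean firing rate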). The essentials:
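Steps: seed rat cortical cells (1.5 x 10^5/well) with laminin on PEI-coated MEA; dose day 0; record DIV 5/7/9/12, full media and compound exchange after DIV 5 and 9 recordings; compute well-mean firing rate AUC.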
In the case of `CC1(C)[C@H](C=C(Cl)Cl)[C@@H]1C(=O)O[C@@H](C#N)c1cccc(Oc2ccccc2)c1`, the call was inactive.

In the case of `[CH3][Hg][Cl]`, the AC50 is 0.177 µM (active). On to `c1ccc2c(c1)cc1ccc3cccc4ccc2c1c34`, for which the outcome was inactive.

Tested on in another assay: not listed separately
The assay can be described thus: CCTE_Shafer_MEA_dev_per_burst_spike_percent: CCTE's Neural Network Formation Assay for Percent of Spikes in a Burst, Shafer Lab (AID 2284032; active = hit-call score of the fitted dose curve at least 0.9, where 1 is the maximum; inactive = score below 0.9;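 as to AC50: fitted as a decrease in burst spike percentage below DMSO baseline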). The essentials:
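Value is trapezoidal AUC over recordings on days 5, 7, 9 and 12 of the well-mean fraction of spikes falling in single-electrode bursts; rat cortical cultures exposed continuously from plating, treatment renewed DIV 5 and 9, fitted downward against DMSO.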
`CC1(C)[C@H](C=C(Cl)Cl)[C@@H]1C(=O)O[C@@H](C#N)c1cccc(Oc2ccccc2)c1`: the AC50 was 8.96 µM (active).

On to `[CH3][Hg][Cl]`, for which the half-maximal activity concentration (AC50) is 0.306 µM (active).

For `c1ccc2c(c1)cc1ccc3cccc4ccc2c1c34`, the result was inactive.

Tested on in the next assay: not listed separately
In words: CCTE_Shafer_MEA_dev_active_electrodes_number: CCTE's Neural Network Formation Assay for Number of Active Electrodes, Shafer Lab (AID 2284040).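 As to AC50: potency for loss of active electrodes versus DMSO so lower counts are hits.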 The essentials:
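Counts electrodes per well firing at least 5 spikes/min, recorded on days 5, 7, 9 and 12 in rat cortical cultures dosed continuously from plating (treatment refreshed DIV 5, 9). Value is the area under the curve over recordings, fitted downward relative to DMSO.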
With `CC1(C)[C@H](C=C(Cl)Cl)[C@@H]1C(=O)O[C@@H](C#N)c1cccc(Oc2ccccc2)c1`, the AC50 is 15 µM (active). Still for that read-out and setting: next, `[CH3][Hg][Cl]`: 0.36 µM (active). For `c1ccc2c(c1)cc1ccc3cccc4ccc2c1c34`, the call was inactive.

Tested on in a further assay: not listed separately
In words: CCTE_Shafer_MEA_dev_burst_rate: CCTE's Neural Network Formation Assay for Burst Rate, Shafer Lab (AID 2284042; active = hit-call score of the fitted dose curve at least 0.9, where 1 is the maximum; inactive = score below 0.9;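 as to AC50: potency for loss of burst rate below DMSO control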). The essentials:
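Developmental network assay measuring how 12-day exposure of rat cortical neuron cultures alters bursting on extracellular MEA recordings. Values are AUC of well-mean burst rate across four recording days, relative to DMSO vehicle.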
Turning to `CC1(C)[C@H](C=C(Cl)Cl)[C@@H]1C(=O)O[C@@H](C#N)c1cccc(Oc2ccccc2)c1`, the compound was classed as inactive. Take `[CH3][Hg][Cl]`: the AC50 was 0.207 µM (active). `c1ccc2c(c1)cc1ccc3cccc4ccc2c1c34`: the compound was called inactive.

Tested on in a further assay: not listed separately
In words: CCTE_Shafer_MEA_dev_bursting_electrodes_number: CCTE's Neural Network Formation Assay for Number of Bursting Electrodes, Shafer Lab (AID 2284043).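 As to AC50: potency is for loss of bursting electrodes relative to DMSO.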 An outline of the steps:
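Rat cortical primary neurons, 48-well MEA, 16 electrodes/well; dosing DIV 0–12, re-dosed with full media change DIV 5, 9. Recordings DIV 5/7/9/12, AxIS adaptive spike detector; bursting electrode = ≥1 burst/2 min. AUC across days; loss of signal vs DMSO.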
As to `CC1(C)[C@H](C=C(Cl)Cl)[C@@H]1C(=O)O[C@@H](C#N)c1cccc(Oc2ccccc2)c1`, the half-maximal activity concentration (AC50) was 8.64 µM (active). Still for that read-out and setting: then `[CH3][Hg][Cl]`, with 0.37 µM (active). Regarding `c1ccc2c(c1)cc1ccc3cccc4ccc2c1c34`, the compound was classed as inactive.
